Source: the supplement of paper PMC6555819

How the values were obtained:
Assay in all cases: PBM binding z-score (relative to random genomic background probes); higher = stronger binding; sequences stand for … in GC…GCGATTGACAGCGTAGAATGAAGG
[1] = tested on: PPARg:RXRa DBDmut IVT, anti-RXR (DBD mutation: RXRa K156A/R161A, NR concentration 270 nM, RXRa partner concentration 90 nM)
Method in brief: (§1)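 Regression normalization was applied to scanned fluorescence from custom Agilent 4×180K protein-binding microarrays. Before scanning, arrays were incubated 1 h with ligand-free nuclear receptor dimers, and binding was detected with antibodies against each partner (one per run). Binding z-scores use the random background probes as reference.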

[2] = tested on: PPARg:RXRa IVT, anti-PPARg (NR concentration 270 nM, RXRa partner concentration 90 nM)
Method in brief: as §1

[3] = tested on: PPARg DBDmut:RXRa IVT, anti-PPARg (DBD mutation: PPARg1 K132A/R137A, NR concentration 270 nM, RXRa partner concentration 90 nM)
Method in brief: as §1

[4] = tested on: PPARg DBDmut IVT, anti-PPARg (DBD mutation: PPARg1 K132A/R137A, NR concentration 270 nM)
Method in brief: as §1

[5] = tested on: PPARg homodimer (NR concentration 180 nM)
Method in brief: as §1

[6] = tested on: PXR:RXRa (NR concentration 270 nM, RXRa partner concentration 90 nM)
Method in brief: as §1

[7] = tested on: PXR homodimer (NR concentration 270 nM)
Method in brief: as §1

[8] = tested on: RARa:RXR (NR concentration 270 nM, RXRa partner concentration 90 nM)
Method in brief: as §1

[9] = tested on: RARa homodimer (NR concentration 270 nM)
Method in brief: as §1

[10] = tested on: RARb:RXRa (NR concentration 270 nM, RXRa partner concentration 90 nM)
Method in brief: as §1

[11] = tested on: RARb homodimer (NR concentration 270 nM)
Method in brief: as §1

[12] = tested on: RARg:RXRa (NR concentration 270 nM, RXRa partner concentration 90 nM)
Method in brief: as §1

[13] = tested on: RARg homodimer (NR concentration 270 nM)
Method in brief: as §1

[14] = tested on: RXRa DBDmut IVT, anti-RXR (DBD mutation: RXRa K156A/R161A, NR concentration 90 nM)
Method in brief: as §1

[15] = tested on: RXRa homodimer (NR concentration 180 nM)
Method in brief: as §1

[16] = tested on: THRa:RXRa (NR concentration 90 nM, RXRa partner concentration 90 nM)
Method in brief: as §1

[17] = tested on: THRa homodimer (NR concentration 90 nM)
Method in brief: as §1

[18] = tested on: VDR homodimer (NR concentration 270 nM)
Method in brief: as §1

Sequence	PBM binding z-score [1]	PBM binding z-score [2]	PBM binding z-score [3]	PBM binding z-score [4]	PBM binding z-score [5]	PBM binding z-score [6]	PBM binding z-score [7]	PBM binding z-score [8]	PBM binding z-score [9]	PBM binding z-score [10]	PBM binding z-score [11]	PBM binding z-score [12]	PBM binding z-score [13]	PBM binding z-score [14]	PBM binding z-score [15]	PBM binding z-score [16]	PBM binding z-score [17]	PBM binding z-score [18]
AGAATGAGGATATTAAGATCAGGGAATTGCGGTC	-0.168	0.03	0.947	0.486	-0.141	-0.209	0.0307	-0.171	0.578	-0.259	-0.295	0.0101	0.354	0.0131	0.0885	0.447	-0.112	0.17
TCATATATGTAAACAGGTGAAAGTCCGTAAGTTA	2.85	1.7	1.25	1.22	0.985	1.08	0.358	1.24	0.262	0.572	0.609	0.551	0.376	1.85	0.989	0.84	0.27	0.413
GGAATGAGGGCAAGTTGATAGCAGAGTTTGATGG	4.98	3.82	1.16	-0.0155	1.37	1.05	1.87	0.695	0.0185	2.64	1.65	1.55	2.21	2.79	1.04	1.85	1.02	2.22
CCTACTGGGCCATCAGGGCATTGATATCAACGTT	3.95	3.99	0.633	0.588	-0.00622	-0.679	-0.548	-0.889	-0.828	0.358	0.404	0.0558	0.438	-0.959	-0.308	0.292	-0.276	-0.114
CCTACTGGGCCATTCAGAAGTCATTGATCATATG	4.43	3.36	-0.17	-0.487	0.0197	-0.557	-0.689	-0.413	0.126	0.115	-0.105	0.0962	0.226	-0.00725	-0.479	-0.404	-0.643	-0.285
ACTTACGCGTCAACGAGGTTATAGCACGCGTATA	-0.0489	0.00944	0.527	-0.0395	0.374	1.04	-0.0402	1.15	0.181	0.516	0.406	0.413	0.22	0.579	1.09	1.52	0.379	0.536
GCATATAGGTAGTACAAGGTGAAAGTCCGATTGT	0.709	1.04	0.664	0.977	-0.146	0.403	0.176	0.66	0.249	0.368	0.817	0.404	0.395	0.422	0.53	3.23	1.02	0.0912
CAAACTAGGTCACAGAGGTCATAGTCCGTGCGTA	8.64	9.13	4.61	1.67	6.77	6.52	12.2	7.31	3.54	5.27	5.33	6.83	7.33	3.4	7.32	4.76	3.22	7.02
GCATATAGATAATACAAGGTGAAAGTCCGATTGT	0.0768	0.523	1.29	0.755	0.731	0.197	0.246	0.795	0.194	0.165	0.678	0.441	0.694	0.234	0.586	2.26	0.964	0.0275
TCTGCTAGGTGAGTTGGTCAGCTAACGAGCTGCC	1.24	1.52	0.145	-0.743	-1.59	-0.323	-0.828	-0.314	-1.28	0.429	-0.359	-0.346	-0.369	-0.485	-0.331	-0.346	-0.955	-0.985
CTCGAAAGGTCGGTTGAGGAGAGTATACGGATAA	-0.459	0.102	1.01	-0.0822	0.421	1.09	0.356	2.15	-0.00538	2.87	1.66	2.45	2.43	0.577	1.74	4.2	-0.262	0.602
TTAATGAGGTTATAAGATCAGGGAACGTTGCAAA	2.84	2.61	1.48	1.53	0.917	1.11	0.494	1.66	1.23	1.27	0.668	1.59	1.01	1.63	2.13	2.04	0.52	0.74
ACAGACAGGTGATGAAGGTAACTCCGGCTATCAT	0.0958	0.462	0.468	0.294	-0.227	0.0944	-0.1	0.357	0.0561	0.429	0.376	0.136	0.355	-0.394	0.346	0.328	0.183	-0.00954
ACAATGAGGTTACCAAAGATCAGGGAAACGCTTG	2.64	2.42	0.961	1.48	0.966	1.52	0.0541	2.2	0.0916	2.32	1.14	2.27	2.07	1.4	2.9	2.77	1.14	0.706
CGTCCAAGGTGAAAGGTCAGTGAAGAGATGACGG	2.98	5.2	-0.368	-0.702	3.24	4.74	0.474	6.87	1.47	4.62	4.53	6.03	5.76	0.481	7.85	3.97	1.23	1.08
